According to PubChem BioAssay (NCI):
The panel holds about 83,000 compounds, 20% with a hit somewhere; the sample as a whole holds those more often.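 The endpoint reported here, percent growth, reads 100 for growth as untreated, 0 for no net growth and -100 for all cells dead.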 Active and inactive are the calls of the source. Rule for the calls: active = growth percent below 10; inactive = the rest.

Each molecule was assayed on MDA-MB-468 breast (assay: NCI-60 one-dose screen, 48 h (100 = growth as untreated, 0 = no growth, -100 = all killed)). Settings: 10 µM unless noted.

Compound	growth
CC1(C)N=C(N)N=C(N)N1c1cccc(/C=C/C=C/c2cccc([N+](=O)[O-])c2)c1	16.2% (inactive)
COc1ccc(-c2[nH]nc(N)c2-c2cc(OC)c(OC)c(OC)c2)cc1	34% (inactive)
CC(=O)Nc1ccc(S(=O)(=O)NC(CCC(=O)Nc2ccc(Cl)cc2)C(=O)O)cc1 (stereo not given)	98.8% (inactive)
Cc1ccc(NC(=O)c2ccc(CN3CC[C@H](N(C)C)C3)c(C(F)(F)F)c2)cc1Nc1nccc(-c2cncnc2)n1	-36.5% (active)
N/C(=N\C(N)=N\c1nc2ccccc2s1)c1ccncc1Cl	90.3% (inactive)
O=C(CSc1nnc(-c2cc(-c3ccccc3)nc3ccccc23)n1-c1ccccc1)Nc1ccc(C(=O)/C=C/c2ccc(Cl)cc2)cc1	88.9% (inactive)
O=c1scc(-c2ccc(C(F)(F)F)cc2)s1	72.5% (inactive)
COc1ccc2c(c1)/C(=C1\S/C(=N/c3nnc(C)s3)NC1=O)C(=O)N2Cc1ccc(Cl)cc1	50.9% (inactive)
Cc1csc(NC(c2ccccc2)c2c(C)nc3ccccn23)n1 (stereo not given)	100% (inactive)
CC/C(=C\c1ccc(N(C)C)cc1)c1nc2ccccc2c(=O)[nH]1	91.4% (inactive)
O=C1/C(=C/c2ccc([N+](=O)[O-])o2)Oc2ccc(Br)cc21	65.3% (inactive)
C/C(O)=C(/C=N\C(=S)Nc1ccc(S(=O)(=O)Nc2nccs2)cc1)C(=O)Nc1ccccc1C	82% (inactive)
O=C(CSc1nc2c(n1Nc1ccccc1)-c1ccccc1SC2)Nc1nccs1	104% (inactive)
CCOC(=O)CO	99% (inactive)
C=C(C)[C@@H]1CC[C@]2(C(=O)OC)CC[C@]3(C)[C@H](CC[C@@H]4[C@@](C)(CC/C(N)=N/O)[C@H](C(=C)C)CC[C@]43C)[C@@H]12	99.5% (inactive)
COC(=O)CCC1=C(C)/C(=C/c2[nH]c(-c3ccc[nH]3)cc2OC)N=C1C	45.2% (inactive)
CCCCCCCCn1ccc2cc(NC(=O)Cn3cc(CN4CCOCC4)nn3)ccc21	88.2% (inactive)
COc1cc(NCC(O)CN(CC(C)C)CC(C)C)c2ncccc2c1 (stereo not given)	-19.8% (active)
COc1ccc(OC)c(/C=C/C(=O)c2c(C)nc3ccccc3c2/C=C/c2ccccc2)c1	60.5% (inactive)
c1ccc(CNc2nc(Nc3ccccc3)nc3ccccc23)cc1	13.2% (inactive)

Compound	growth
CCC/C(=N\NC(N)=O)C(OC)OC	103% (inactive)
C[C@H]1[C@H]2[C@H]3CC[C@@H]4[C@@]5(C)C/C(=C/c6cccnc6)C(=O)C(C)(C)[C@@H]5CC[C@@]4(C)[C@]3(C)CC[C@]23CO[C@]1(C)[C@@H](C(=O)/C=C\c1cccnc1)C3	-5.83% (active)
Nc1nc(SCc2cccc([N+](=O)[O-])c2)c2[nH]cnc2n1	64.5% (inactive)
Oc1c(CN2CCCC2)cc(COCc2ccccc2)c2cccnc12	-15.4% (active)
N#CC1C=Cc2c(ccc3ccccc23)N1C(=O)c1ccccc1 (stereo not given)	-10.5% (active)
Oc1cccc2ccc(-c3nnc(SCc4ccc(O)c5ncccc45)o3)nc12	0.74% (active)
COc1ccc2oc(=O)cc(-c3c(C#N)c(N)n4nc(N)c(C#N)c4c3C#N)c2c1	94.7% (inactive)
Cc1cc(=O)oc2cc(OCCCOc3ccc(/C=C/C(=O)Nc4ccc(Cl)cc4)cc3)ccc12	73.9% (inactive)
Nc1cccc(-c2ccc(COc3ccc(CC4SC(=O)NC4=O)cc3)cc2)c1 (stereo not given)	29.4% (inactive)
CCCCCN1C=C/C(=C\C(=O)N2CCCc3ccccc32)c2ccccc21	40% (inactive)
CC1=C(C(=O)Nc2ccc(F)cc2)C(c2ccc(Cl)cc2)C2=C(CC(C)(C)CC2=O)N1 (stereo not given)	89.4% (inactive)
NC(=O)CSSCC(N)=O	105% (inactive)
CC[C@]12C=CCN3CC[C@@]4(c5ccc(OC)cc5N(C)[C@H]4[C@@](O)(C(=O)OC)[C@@H]1OC(=O)CCC(=O)O[C@H]1CC[C@H]4[C@@H]5CC[C@H]6CC(=O)CC[C@]6(C)[C@H]5CC[C@]14C)[C@@H]32	24.8% (inactive)
CC1=Nc2cnc(Nc3ccc(N4CCCCC4)cc3)nc2Nc2ccccc21	54.9% (inactive)
COc1ccc(C(c2cc(OC)c(OC)c(OC)c2)N2CCN(Cc3ccccc3)CC2)cc1 (stereo not given)	53% (inactive)
COc1cccc(N2CCN(c3ncnc4cc[nH]c34)CC2)c1	18.8% (inactive)
Nc1nc(Nc2ccc(Cl)cc2)nn1S(=O)(=O)c1ccc(-c2ccc(F)cc2)cc1	96.2% (inactive)
CC(C)(C)Nc1nc2c(OCCc3ccccc3)cccn2c1-c1ccccc1Cl	-27.8% (active)
C=C(C)[C@@H]1CC[C@]2(C)[C@H](CC=C3[C@@H]4CC(C)(C)CC[C@]4(C(=O)NCC#CCN4CCN(C)CC4)CC[C@]32C)[C@@]1(C)CCC#N	47.9% (inactive)
c1ccc2cc(Cn3c(-c4cccc5ccccc45)[n+](Cc4ccc5ccccc5c4)c4c5ccccc5c5ccccc5c43)ccc2c1	-71.4% (active)
